About 1,800 (0.53%) of roughly 340,000 compounds were called active.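 The calls were made as follows: active = activation over 3 SD above normal in the single-dose calcium agonist read (cut at about 30% in these data); inactive = the rest.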 The sample as a whole holds a higher share of actives than the screen did.
Each molecule was assayed against D(2) dopamine receptor (Homo sapiens) (UniProt P14416) (assay: HTS Assay for Allosteric Agonists of the Human D2 Dopamine Receptor: Primary Screen for Agonists). Details: HEK293 T-REx D2 cells, calcium flux agonist mode; at 2 µM; active compounds read high.
Sequence of D(2) dopamine receptor (Homo sapiens) (P14416 whole entry, looked up): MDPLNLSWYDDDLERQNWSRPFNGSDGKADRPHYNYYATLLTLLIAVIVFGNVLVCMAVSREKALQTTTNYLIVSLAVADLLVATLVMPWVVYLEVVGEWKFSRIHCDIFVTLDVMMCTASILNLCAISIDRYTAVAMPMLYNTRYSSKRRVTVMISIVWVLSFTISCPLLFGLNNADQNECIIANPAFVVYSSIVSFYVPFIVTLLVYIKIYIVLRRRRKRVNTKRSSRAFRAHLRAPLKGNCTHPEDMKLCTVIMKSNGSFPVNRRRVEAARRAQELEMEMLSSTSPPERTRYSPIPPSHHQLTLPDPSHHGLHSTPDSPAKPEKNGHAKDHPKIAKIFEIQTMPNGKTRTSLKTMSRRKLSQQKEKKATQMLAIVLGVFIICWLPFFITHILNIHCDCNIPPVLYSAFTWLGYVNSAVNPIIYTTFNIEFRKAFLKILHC
From the text: NIH Chemical Genomics Center [NCGC] NIH Molecular Libraries Probe Centers Network [MLPCN] MLPCN Grant: NS064831-01 Assay Submitter (PI): David Sibley Dopamine receptors (DARs) are involved in the etiology and/or therapy of a number of neuropsychiatric and endocrine disorders. For instance, all receptor-based antiparkinsonian drugs work via stimulating the D2 DAR subtype whereas all FDA-approved antipsychotic agents are antagonists of this receptor. […] There are three different types of allosteric modulators that we are seeking, two of which will stimulate or augment receptor signaling, allosteric agonists and potentiators, while the third, allosteric antagonists, will attenuate receptor signaling. The present primary screening assay measures compound agonism by tracking calcium flux in a […], inducible Hek293 Trex D2 cell line.
Freshly passaged cells are plated in 1536 well black, clear bottom plates at a density of 4000 cells/well in 3 ul of complete media containing 1x tetracycline inducer. After an overnight incubation at […] in 5% CO2, cells are loaded with 2 ul of the no wash Calcium Assay Kit (ABD Bioquest) and incubated at room temperature for 30 to 90 minutes. Agonist read: A 10 cycle (1 second/cycle) baseline measurement is taken and then the FDSS online 1536 pintool delivers 23 nl of compound library (as well as dopamine controls) to the plate. The plate is measured for kinetically at 1 cycle/sec for 180 seconds and is considered to be the agonist portion of the assay (eg, compounds which activate a positive calcium response during this portion are flagged as potential agonists). Following the 180 second read, 1 ul of either an EC20 (positive modulation assay) or EC80 (negative modulation assay) is delivered by an onboard pipette head. Measurements are taken kinetically for an additional 180 seconds.
Also: 0% is about no effect.

activation, inactive:
c1ccc(-c2ccc(OCCN3CCOCC3)cc2)cc1 0.22%
CCCCOc1ccc(CN2C(=O)C(=O)c3cc(Br)cc(C)c32)cc1OC -0.896%
CCOC(=O)N1CCN(CCC(=O)Nc2ccccc2)CC1 0.607%
COC(=O)C1=C(c2ccccc2)c2ccccc2S(=O)(=O)N1CC(=O)Nc1ccccc1C(F)(F)F -0.526%
COc1ccc(-c2nc3nc(C)cc(C)n3c2Nc2c(C)cccc2C)cc1 2.98%
CCOc1cc(-c2nnc(SCC(=O)NC3CCCC3)nc2-c2ccc(OC)c(OCC)c2)ccc1OC 0.392%
Fc1ccc(-c2nc(Nc3cccc(Cl)c3)nc3c2COc2ccccc2-3)cc1 -1.77%
CC(C)OC(=O)C(C#N)c1nc2ccccc2nc1N1CCN(Cc2ccccc2)CC1 (centres undefined) 0.138%
O=C(C(Cl)Cl)N1CCN(c2ccccn2)CC1 4.39%
O=C(COc1coc(CN2CCN(c3ccccc3)CC2)cc1=O)N1CCc2ccccc21 -0.514%
COc1cc(OC)c(N(C)C(=O)c2cc3c(=O)oc4ccccc4c3s2)cc1Cl 0.129%
Cc1ccc(NC(=O)Cn2nnc3sc4c(c3c2=O)CCC(C)C4)cc1 (centres undefined) 0.94%
CCC(C)NC(=O)CCCc1ccccc1 (centres undefined) 1.02%
COc1ccc(-c2cc(C(=O)N3CCN(Cc4ccc5c(c4)OCO5)CC3)on2)cc1OC -0.524%
CCOC(=O)C1CCCN(C(=O)c2ccc3c(c2)sc2nc(-c4ccc(CC)cc4)cn23)C1 (centres undefined) 4.91%
CC1CCN(CC(O)COc2ccc(C(=O)c3ccccc3)cc2)CC1 (centres undefined) -0.0837%
Cc1cccc(-c2nnc(SCC(=O)N3CCCc4ccccc43)o2)c1 -1.45%
COc1cccc(OC)c1C(=O)N1CCN(Cc2cccnc2)CC1 1.08%
CCC1=Nc2cc(C(=O)NCC(C)c3ccccc3)ccc2Sc2ccc(C)cc21 (centres undefined) -0.272%
CCOc1ccccc1N(CC)C(=O)c1cc2ccc3cccnc3c2[nH]1 0.0244%
Cc1cc(C)cc(NC(=O)CSc2oc(-c3ccccc3)nc2S(=O)(=O)c2ccc(Cl)cc2)c1 -0.364%
O=C(c1c(F)cccc1Cl)N1CCN(c2ccccn2)CC1 -0.0487%
CCc1nnc(SCc2c(F)cccc2Cl)c2cc3sccc3n12 0.47%
O=C(c1ccc(Cl)cc1)c1ccc(OCC(O)CN2CCCCC2)cc1 (centres undefined) 0.406%
COc1ccc(CNC(=O)CS(=O)Cc2nc(-c3cccc(C)c3)oc2C)cc1 (centres undefined) -0.737%
Cn1nnnc1SCCCNCc1ccc(Cl)cc1 0.973%
COc1ccc(N2CCN(Cc3nnc(-c4ccccc4)o3)CC2)cc1 0%
COc1cc(NC(=O)c2nc3ccccc3nc2C)cc(OC)c1OC 0.0893%
CC(C(=O)O)N1C(=O)c2cccc3cccc1c23 (centres undefined) 0.197%
O=C(CSc1nc2c(c(=O)[nH]1)CN(Cc1ccc3c(c1)OCO3)CC2)Nc1cc(F)ccc1F 0.843%
CCOC(=O)C(Cc1ccccc1)NC(=O)CCc1c(C)nc2c(c(C)nn2-c2ccc(C)c(C)c2)c1C (centres undefined) 3.29%
CC(NC(=O)c1cc2c(=O)n3ccccc3nc2n(C(C)C)c1=N)c1ccccc1 (centres undefined) 0.527%
CCN1CCN(c2ncc3c(n2)CC(c2ccccc2O)CC3=O)CC1 (centres undefined) -0.199%
O=C(/C=C/c1cn(CC(O)CN2CCc3ccccc32)c2ccccc12)c1ccc(Br)cc1 (centres undefined) 2.61%
O=C(c1cc2ccccc2o1)N1CCN(Cc2ccccc2)CC1 0.213%
CCOc1ccc(N(CC)C(=O)c2noc3c2COc2ccc(C)cc2-3)cc1 0.123%
COc1ccc(C2=NC3(CCCCC3)N(CC(=O)Nc3ccc(C(C)C)cc3)C2=O)cc1 -0.0796%
Cc1ccc(N2CCN(C(=O)CCc3c(C)nc4c(c3C)c(=O)n(C)c(=O)n4C)CC2)c(C)c1 -0.245%
COc1ccccc1Cc1nc2ccccc2nc1SCC(=O)N1CCCc2ccccc21 1.06%
Cc1ccc2ncc(C(=O)Nc3ccc(OC(F)(F)F)cc3)c(=O)n2c1 -0.574%
Cc1cc(NC(=O)CSc2ncc(C(=O)Nc3ccc(Cl)cc3)c(=O)n2C)no1 0.675%
CCOC(=O)c1c(NC(C)=O)c2c3c(sc2n1Cc1c(C)cc(C)cc1C)CCCC3 0.0213%
CCOc1cc(-c2cc(-c3ccc(NC(C)=O)cc3)nc(N)c2C#N)ccc1O 0.571%
O=C(Nc1cccc2ccccc12)N1CCN(Cc2ccc3c(c2)OCO3)CC1 5.88%
N#Cc1ccsc1NC(=O)CN1CCN(S(=O)(=O)c2cc(Cl)ccc2Cl)CC1 3.35%
CCN(CC)S(=O)(=O)c1ccc2c(c1)N(CC(=O)NCc1ccccc1)C(=O)CS2 -0.489%
CCc1ccc(NC(=O)C(C)OC(=O)/C=C/c2cccc([N+](=O)[O-])c2)cc1 (centres undefined) -0.67%
Cc1cc(C)c2oc(C(=O)Nc3c(C(=O)Nc4ccccc4)oc4ccccc34)cc(=O)c2c1 0.443%
CCOc1ccc(NC(=O)Cn2cc(C(=O)c3ccc(C)cc3)c(=O)c3cc4c(cc32)OCCO4)cc1 -0.524%
CCOc1ccccc1N1CCN(C(=O)COc2ccc3c(C)cc(=O)oc3c2)CC1 -0.577%
CCc1cc2c(cc3c(=O)n(CC(=O)NCCc4ccc(OC)c(OC)c4)ncn32)s1 -0.234%
CCN(CC)c1ccc(NC(=O)Cn2nc3c(cc2=O)CCCC3)c(C)c1 -1.68%
Cc1ccc(NC(=O)O/N=C/c2cccc([N+](=O)[O-])c2)cc1 1.09%
CCc1ccc2oc(-c3ccc(C)c(NC(=O)/C=C/c4ccco4)c3)nc2c1 0.62%
Oc1c(C(c2ccc(F)cc2)N2CCN(Cc3ccccc3)CC2)sc2nc(-c3ccco3)nn12 (centres undefined) 0.375%
Cn1c(=O)cc(OCC(=O)N2CCN(c3ccccc3)CC2)c2ccccc21 0.681%
CCOc1cc(C2c3c(-c4ccc(Br)cc4)n[nH]c3C(=O)N2c2ccc(Cl)cc2)ccc1O (centres undefined) 0.413%
O=C(C(c1ccccc1)c1ccccc1)N1CCN(CC(O)COc2ccccc2)CC1 (centres undefined) -0.117%
COc1ccc(OCCCn2cccc2/C=C2/C(=N)N3OC(C)=CC3=NC2=O)cc1 -1.02%
Cc1csc2nc(COc3ccc(NC(=O)COc4ccccc4)cc3)cc(=O)n12 -0.592%
Cc1cccc(OCC(O)CN2CCN(CCN3C(=O)c4cccc5cccc(c45)C3=O)CC2)c1C (centres undefined) -0.617%
CCSc1nnc2c(n1)OC(c1ccc(OCC(=O)O)cc1)Nc1ccccc1-2 (centres undefined) -0.918%
Cc1cccn2c(=O)c(/C=C(\C#N)C(N)=O)c(N3CCCCCC3)nc12 -0.181%
O=C(COc1ccc(Cl)cc1)Nc1ccc(-c2nc3cc(Cl)ccc3o2)c(O)c1 1.1%
O=C(O)/C=C/c1ccc(S(=O)(=O)N2CCCCCC2)cc1 19.8%
Cc1cc(OC(C)C(=O)Nc2sc3c(c2C(N)=O)CCCC3)ccc1Cl (centres undefined) -0.192%
CC1CCN(c2c(NCc3ccc(C(=O)NCc4ccccc4)cc3)c(=O)c2=O)CC1 -1.43%
COc1ccc(Cl)cc1NC(=O)Cn1c(=O)c2ccccc2n2nncc12 0.159%
COc1ccc(-c2nc(S(=O)(=O)c3ccccc3)c(N3CCCCC3)o2)cc1 -0.427%
COc1ccc(-n2c(=O)c3sc4ccccc4c3n(CC(=O)Nc3cccc(C)c3)c2=O)cc1 1.94%
CCOC(=O)c1nnn2c3ccccc3c(=O)n(C)c12 0.451%

activation, active:
O=C(CN1CCN(c2ncccn2)CC1)Nc1ccccc1C(F)(F)F 57.8%
O=C(CCN1CCN(C/C=C/c2ccccc2)CC1)Nc1ccccc1Cl 76%
CCCc1nc2c(c(=O)c3ccccc3n2C)c(=O)n1C1CCCCCC1 38.8%
Cc1ccccc1OCC(O)CN1CCN(c2ccccn2)CC1 (centres undefined) 64.7%
CCN(CCCNC(=O)c1ccc2c(c1)NC(=O)CN2C)c1cccc(C)c1 37.3%
Cc1ccc(O)c(-c2cc(C(=O)Nc3c(C)n(C)n(-c4ccccc4)c3=O)[nH]n2)c1 34.8%
Cc1ccccc1Nc1nc(N)nc(CN2CCN(c3ccccn3)CC2)n1 38.5%
CCC(CC)NC(=O)/C=C/c1cccc([N+](=O)[O-])c1 55.2%
CC(CCc1ccccc1)NCC(O)c1cccc([N+](=O)[O-])c1 (centres undefined) 59.5%
O=C(OCc1nc2ccccc2[nH]1)C1CCCCC1 41.5%
O=C(CN1CCN(c2ccccn2)CC1)Nc1ccc(Br)cc1 43.9%
COc1cc(OC)cc(C(=O)N[C@H](C(=O)OCC(=O)NC(C)c2ccccc2)C(C)C)c1 (some centres undefined) 32.6%
Fc1ccc2[nH]c3c(N4CCN(Cc5ccc6c(c5)OCO6)CC4)ncnc3c2c1 35.9%
CCn1c(=O)cc(OCC(=O)NCCCN2CCN(c3cccc(Cl)c3)CC2)c2ccccc21 72.9%
CC(C)CCN1CCN(Cc2cn[nH]c2C2CCCCC2)CC1CCO (centres undefined) 71.9%
N#C/C(=C/c1ccc(N2CCCCC2)o1)C(=O)NCCc1c[nH]c2ccccc12 38.7%
Cc1ccccc1N1CCN(CCCOc2ccc3c(C)cc(=O)oc3c2)CC1 80.1%
O=C(CN1CCN(c2ccccn2)CC1)NC1CCCCC1 67.6%

Reference: PubChem BioAssay AID485358 (National Center for Advancing Translational Sciences (NCATS), 2010)
